ATXN2 expr inh = reduces ATXN2 reporter expression in HEK-293 cells | HEK-293 ATXN2-luciferase reporter, luminescence, 24 h | Potency, µM (highest dose often 57 µM), without a hit: at the highest dose activity change, negative = inhibition, most hits filed as inhibitors | 360,000 compounds, 0.72% hits | AID 1745845; also: % is scaled to controls: 0 for no effect and ±100 for the full control effect; nearly all actives have a fitted effect of over 55% in size
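ATXN2-luciferase reporter cells (luciferase flanked by upstream and downstream ATXN2 gene portions) were treated 24 h at 37 °C with compounds at up to 57 uM. SteadyGlo luminescence gave expression; GF-AFC fluorescence gave viability.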
HepG2 tox = kills HepG2 cells in TGF-b inhibitor counter-screen; HepG2 CAGA-GFP viability, ATP luminescence, 18 h; Potency, µM (top dose mostly 46.1 µM), inactives show at the top dose activity change, negative = cytotoxicity, actives largely listed as cytotoxic; 410,000 compounds, 0.76% hits; AID 588856
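HepG2 CAGA-GFP cells (1000/well, DMEM with 1% FBS) received compound, then TGF-beta at 500 pg/mL final, and were incubated 18 hours at 37 degrees C. Viability was read by CellTiter-Glo luminescence. Media-only wells were set as complete cell-killing and DMSO as no toxicity.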
KB-V1 cytotox = kills drug-selected multidrug resistant KB-V1 cells | KB-V1 MDR cells viability, CellTiter-Glo, 72 h | Potency, µM (top dose mostly 46.1 µM), most hits filed as cytotoxic | 400,000 compounds, 3.4% hits | AID 1347076; also: % is scaled to controls: 0 for no effect and ±100 for the full control effect; nearly all actives have a fitted effect of over 60% in size
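Readout: CellTiter-Glo luminescence, 10 min after addition. Cells: KB-V1 MDR subline, 72 h at 37 degrees C with compound. Analysis: corrected, normalized data fitted to concentration-effect curves.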
KB-3-1 cytotox = KB-3-1 parental cell cytotoxicity; KB-3-1 viability, CellTiter-Glo ATP luminescence, 72 h; Potency, µM (top dose mostly 46.1 µM), hits mostly cytotoxic; 400,000 compounds, 1.4% hits; AID 1347075; also: % is scaled to controls: 0 for no effect and ±100 for the full control effect; nearly all actives have a fitted effect of over 60% in size
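Cytotoxicity measured as CellTiter-Glo luminescence after 72 h at 37 C. Compound titrations were pinned onto drug-naive KB-3-1 parental adenocarcinoma cells grown in DMEM with 10% FBS, and normalized data fitted to concentration-response curves.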
TGFb inhibitor = TGF-b pathway inhibition | HepG2 CAGA-GFP TGF-b/SMAD3 reporter, GFP fluorescence, 18 h; TGF-beta stimulated, 500 pg/mL final | 410,000 compounds, 1.2% hits | AID 588855 | Potency, µM (titrated, usually from 46.1 µM), inactives show at the top dose activity, negative = inhibition, actives largely listed as inhibitors; also: % is scaled to controls: 0 for no effect and ±100 for the full control effect; nearly all actives have a fitted effect of over 65% in size
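Using HEPG2 CAGA-GFP reporter cells at 1000 cells/well, we pinned test compounds, stimulated with recombinant TGF-beta (500 pg/mL final) and measured total well GFP after 18 h.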
S2 tox = cell viability loss in ATXN counter-screen | S2 cells (HEK-293 line with an ATXN2-luciferase reporter) viability, CellTiter-Fluor protease fluorescence, 24 h | Potency, µM (doses to about 56.7 µM), hits mostly cytotoxic | 400,000 compounds, 0.49% hits | AID 651635; also: nearly all actives have a fitted effect of over 40% in size
Starred values were filed as active, the others as inactive; ! = not confirmed by another sample. An excerpt weighted towards active compounds, which were near 5.9% of everything screened. Calls follow the shape of the dose curve; as a rule, active = well fitted curve in the direction sought with a large enough effect; inconclusive = small, poorly fitted or top-dose-only effect, or another doubt; inactive = no such curve, though single readings can be large; an effect the other way counts as inactive or inconclusive. Potency is read from the fitted curve at half-maximal effect.

Results for COc1ccc(OCc2cccc(C(=O)O)c2)cc1 ?
ATXN2 expr inh: 0.316µM*; HepG2 tox: -57.1%; KB-V1 cytotox: 18.4µM*; KB-3-1 cytotox: inconclusive; TGFb inhibitor: 3.3%; S2 tox: inactive

How did Cc1ccc(S(=O)(=O)n2nc(-c3ccco3)nc2NCc2ccccc2Cl)cc1 do in these assays?
ATXN2 expr inh: 14.7%; HepG2 tox: -0.9%; KB-V1 cytotox: inactive; KB-3-1 cytotox: inactive; TGFb inhibitor: -7.3%; S2 tox: inactive

What do the screens show for `NC(=O)c1cccc2[nH]c(-c3ccc([C@H]4CCCN4)cc3F)nc12`?
ATXN2 expr inh: -23.8%

What do the screens show for `CCC/C(=C1/c2ccccc2C(=O)N1c1ccccc1)c1cnc(OC)nc1`?
ATXN2 expr inh: -11.0%; HepG2 tox: -17.6%; KB-V1 cytotox: inconclusive; KB-3-1 cytotox: inactive; TGFb inhibitor: 12.6µM*; S2 tox: inactive

How did Cc1ccc(S(=O)(=O)N(CC(=O)NCCc2ccc(Cl)cc2)c2ccccc2C)cc1 do in these assays?
ATXN2 expr inh: inconclusive; HepG2 tox: -22.3%; KB-V1 cytotox: inactive; KB-3-1 cytotox: inactive; TGFb inhibitor: inconclusive; S2 tox: inconclusive

Results for COc1ccc(CNC(=O)c2cc3cc(C)ccc3n2C)cc1 ?
ATXN2 expr inh: 77.0%; HepG2 tox: -21.5%; KB-V1 cytotox: inactive; KB-3-1 cytotox: inactive; TGFb inhibitor: 0.0%; S2 tox: inconclusive

What do the screens show for `COc1ccc2c(c1)CCC1(C)CC(=O)C(Br)=C21` (centres undefined)?
HepG2 tox: -5.4%; KB-V1 cytotox: 6.51µM*; KB-3-1 cytotox: inconclusive; TGFb inhibitor: 5.5%; S2 tox: inconclusive

Results for CCN1CCC(n2cc(CNc3cc(Cl)c4ncc(C#N)c(Nc5ccc(F)c(Cl)c5)c4c3)nn2)CC1 ?
ATXN2 expr inh: -18.8%

Results for CCOC(=O)/C(C#N)=C\c1cn(C)c2ccccc12 ?
ATXN2 expr inh: -18.6%; HepG2 tox: -1.0%; KB-V1 cytotox: inactive; KB-3-1 cytotox: inactive; TGFb inhibitor: 3.3%; S2 tox: inconclusive

How did c1ccc(Nc2ccccc2Nc2ccccn2)nc1 do in these assays?
ATXN2 expr inh: 0.0%; HepG2 tox: 2.2%; KB-V1 cytotox: inconclusive; KB-3-1 cytotox: inactive; TGFb inhibitor: 12.0%; S2 tox: inactive

How did COc1ccc(C(=O)Cn2c(C(=O)/C=C/c3ccccc3)nc3ccccc32)cc1 do in these assays?
ATXN2 expr inh: 22.4µM*; HepG2 tox: -50.5%; KB-V1 cytotox: inconclusive; KB-3-1 cytotox: inconclusive; TGFb inhibitor: 1.8%; S2 tox: inconclusive

Results for CC(=O)c1cccc(-c2ccnc3c2CC(C(=O)NCc2ccccc2)O3)c1 (centres undefined) ?
ATXN2 expr inh: -4.7%; HepG2 tox: -16.1%; KB-V1 cytotox: inactive; KB-3-1 cytotox: inconclusive; TGFb inhibitor: -8.6%; S2 tox: inactive

How did Cc1ccc(-c2nc(N3CCOCC3)sc2C(=O)N2CCCCC2)cc1 do in these assays?
ATXN2 expr inh: -3.0%; HepG2 tox: -2.4%; KB-V1 cytotox: 18.4µM*; KB-3-1 cytotox: inactive; TGFb inhibitor: -29.8%; S2 tox: inactive

How did O=C(Nc1ccccc1)C1=C(c2ccccc2)S(=O)(=O)CCS1(=O)=O do in these assays?
ATXN2 expr inh: 5.62µM*; HepG2 tox: 2.51µM*; KB-V1 cytotox: inactive; KB-3-1 cytotox: inconclusive; TGFb inhibitor: 2.51µM*; S2 tox: 8.91µM*

Results for Cc1ccc(C(=O)Nc2ccncc2)cc1S(=O)(=O)N1CCCCC1 ?
HepG2 tox: -1.2%; KB-V1 cytotox: 14.6µM*; KB-3-1 cytotox: inconclusive; TGFb inhibitor: -23.5%; S2 tox: inactive

Results for COc1cccc2sc(N(CCN(C)C)C(=O)c3ccc4c(c3)CCCC4)nc12 ?
ATXN2 expr inh: -23.4%; HepG2 tox: -38.9%; KB-V1 cytotox: inactive; KB-3-1 cytotox: inactive; TGFb inhibitor: -26.1%; S2 tox: inactive

Results for CCCCCCC[N+](CC)(CC)CCCCc1ccc(Cl)cc1 ?
ATXN2 expr inh: 22.4µM*!; HepG2 tox: -26.1%; KB-V1 cytotox: inactive; KB-3-1 cytotox: inconclusive; TGFb inhibitor: 4.5%; S2 tox: inconclusive

Results for C(=N\Nc1nc(-c2cccnc2)nc2ccccc12)/c1ccccc1 ?
ATXN2 expr inh: -28.5%; HepG2 tox: -14.9%; KB-V1 cytotox: inactive; KB-3-1 cytotox: inactive; TGFb inhibitor: -26.4%

Results for C[C@H](c1ccccc1)N1C[C@@H](COCc2ccccc2)Oc2cc(N3CC[C@H](N(C)C)C3)ccc2S1(=O)=O ?
ATXN2 expr inh: -10.5%; KB-V1 cytotox: 23.1µM*; KB-3-1 cytotox: inactive

What do the screens show for `CC(C)CCN1C(=O)CCC1(C)C(=O)NC1CCCCCC1` (centres undefined)?
ATXN2 expr inh: -7.5%; HepG2 tox: 3.0%; KB-V1 cytotox: 18.4µM*; KB-3-1 cytotox: inactive; TGFb inhibitor: -20.7%; S2 tox: inactive

Results for COc1ccc(OCc2nc3c4c(ncn3n2)-c2ccccc2CC42CCCC2)cc1 ?
ATXN2 expr inh: 1.1%; HepG2 tox: 13.7%; KB-V1 cytotox: 11.6µM*; KB-3-1 cytotox: inactive; TGFb inhibitor: 1.3%; S2 tox: inactive

What do the screens show for `Cc1cc(C(=O)Nc2ccccc2-c2nc(CNC(=O)c3cc4ccccc4cn3)c(C)o2)c(C)o1`?
S2 tox: inactive

How did COc1ccc(/C=C(\C#N)c2nc3ccccc3[nH]2)cc1O do in these assays?
ATXN2 expr inh: 30.6%; HepG2 tox: -10.9%; KB-V1 cytotox: inactive; KB-3-1 cytotox: inactive; TGFb inhibitor: -21.1%; S2 tox: inconclusive

How did CN(C)c1ccc(C=NNC(=O)c2cccc3ccccc23)c(Cl)c1 do in these assays?
ATXN2 expr inh: -8.0%; HepG2 tox: -5.4%; KB-V1 cytotox: 3.66µM*; KB-3-1 cytotox: 5.17µM*; TGFb inhibitor: inconclusive; S2 tox: inactive

How did Cc1cc(Cl)ccc1NC(=O)CN1C(=O)COc2ccc(S(=O)(=O)Nc3ccccc3)cc21 do in these assays?
ATXN2 expr inh: -9.4%; HepG2 tox: -18.8%; KB-V1 cytotox: inactive; KB-3-1 cytotox: inactive; TGFb inhibitor: 14.1µM*; S2 tox: inconclusive

Results for CC1CCC(NC(=O)CN(C)CC(=O)Nc2ccc(F)cc2)CC1 (centres undefined) ?
ATXN2 expr inh: 1.8%; HepG2 tox: 1.8%; KB-V1 cytotox: 23.1µM*; KB-3-1 cytotox: inactive; TGFb inhibitor: 7.1%; S2 tox: inactive
